Screening results (PubChem BioAssay)
GPR151 activ: activators of human GPR151, primary screen, cell-based, PathHunter beta-arrestin, luminescence. G-protein coupled receptor 151 (Homo sapiens), Q8TDV0. PathHunter beta-arrestin GPR151 cells. activation, % at 11.2 µM. 650,000 compounds, 1% hits; in the data active = activation above about 4.9%;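 also: 0% = median of compound wells and 100% = cells with positive control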
TEAD-YAP block: TEAD-YAP interaction inhibition, primary screen, TEAD-YAP interaction inhibitor project, luminescence, HEK-TIYL cells; TEAD-Gal4/YAP UAS-luciferase luminescence; inhibition, % at 9.12 µM; 640,000 compounds, 1.4% hits; in the data active = inhibition above about 32%;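 also: 0% = median of test compound wells and 100% = reference inhibitor wells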
MITF primary: MITF inhibitors, primary screen, biochemical, AlphaScreen, human; AID 1259374, 2018; inhibition, % at 2.6 µM; 650,000 compounds, 0.91% hits; AlphaScreen MITF homodimerization, bead proximity signal; Microphthalmia-associated transcription factor (Homo sapiens), O75030; in the data active = inhibition above about 50%;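 also: 0% = vehicle wells with protein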
Target sequence (O75030 whole entry, looked up): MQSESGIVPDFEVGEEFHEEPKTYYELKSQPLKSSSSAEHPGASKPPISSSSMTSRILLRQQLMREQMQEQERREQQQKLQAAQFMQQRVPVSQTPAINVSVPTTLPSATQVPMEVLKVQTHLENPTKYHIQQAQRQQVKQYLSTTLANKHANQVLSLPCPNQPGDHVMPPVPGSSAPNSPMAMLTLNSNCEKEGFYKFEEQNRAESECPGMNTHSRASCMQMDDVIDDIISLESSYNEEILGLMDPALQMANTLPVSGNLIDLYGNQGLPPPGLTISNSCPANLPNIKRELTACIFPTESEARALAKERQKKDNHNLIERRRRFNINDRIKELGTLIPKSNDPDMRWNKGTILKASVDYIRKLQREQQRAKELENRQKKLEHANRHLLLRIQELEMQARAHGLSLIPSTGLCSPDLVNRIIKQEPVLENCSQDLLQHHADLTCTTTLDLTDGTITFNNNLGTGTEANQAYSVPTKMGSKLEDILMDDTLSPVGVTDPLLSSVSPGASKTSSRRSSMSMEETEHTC
FBW7 activator: FBW7 E3 ligase activators, primary screen, biochemical, AlphaScreen, human | AlphaScreen FBW7–phospho-cyclin E peptide binding, activator screen | normalized activity (activation), % at 26.1 µM | 650,000 compounds, 0.13% hits | AID 1259310, 2017; in the data active = normalized activity above about 1.9%;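 also: purified mutant Fbw7 with reduced substrate affinity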
Active calls of the source: *; ! = not active in a repeat. The list is not random: actives were taken first. Their share in the collection is about 3.4%.

SMILES	GPR151 activ	TEAD-YAP block	MITF primary	FBW7 activator
COc1ccccc1C1CC(c2cccnc2)Nc2ncnn21 (centres undefined)	-2	7	13	0
CC1=C(C(=O)Nc2ccccc2C)C(c2ccc(Br)cc2)NC(=O)N1 (centres undefined)	0	-8	20	1
COc1ccc(CCNc2ncnc3c2nc(N2CCOCC2)n3C(C)C)cc1	1	-13	3	0
COC(=O)Cn1c(SCc2cc(C)ccc2C)nc2ccsc2c1=O	0	63*	14	0
COc1cc(Nc2cc(Nc3ccncn3)ncn2)cc(OC)c1OC	-1	1	7	0
COc1cccc(Cn2c(=O)n(CCCCC(=O)NC3CCCCC3)c(=O)c3ccccc32)c1	-1	1	-15	0
O=C(CCCCn1c(=O)c2ccccc2n(Cc2ccccc2)c1=O)NCc1cccs1	0	38*	0	0
CCN1C(=O)C2C(c3ccc(C)cc3)NC(C)(C(=O)OC)C2C1=O (centres undefined)	0	-1	1	0
O=C(Nc1ccc2c(c1)CCCN2C(=O)c1cccs1)NC(c1ccccc1)c1ccccc1	0	45*	-1	0
Cc1c(NS(=O)(=O)c2ccccc2C#N)c(=O)n(-c2ccccc2)n1C	2	-10	4	0
COc1cc(Sc2ccccc2[N+](=O)[O-])ccc1N	-1	46*	1	0
Cc1sc(NC(=O)c2cnccn2)nc1-c1ccc(F)cc1	-1	8	16	0
NS(=O)(=O)c1ccc(N2CCN(S(=O)(=O)c3cccs3)CC2)c([N+](=O)[O-])c1	1	34*	0	0
O=C(CSc1nnc(-c2ccc3c(c2)OCO3)o1)Nc1ccc2[nH]c(=O)[nH]c2c1	1	0	-30	4.6*
COc1cc(/C=C2/C(=N)N3OC(C)=CC3=NC2=O)ccc1OCc1ccc2c(c1)OCO2	-6	48*	12	0
COc1ccc2c(c1)CC(C(=O)Nc1cc3cc(-c4ccncc4)ccc3cn1)CO2 (centres undefined)	-2	59*	-9	0
COc1ccc(S(=O)(=O)Oc2ccc(C=O)cc2OC)cc1	-1	47*	7	0
COC(=O)c1ccc(C)c(NS(=O)(=O)c2ccc(Cl)cc2)c1	-1	54*	-6	0
CCOc1ccc(S(=O)(=O)Nc2ccccc2OC)cc1	0	42*	0	0
Oc1c(C(c2ccncc2)N2CCCCC2)ccc2cccnc12 (centres undefined)	0	15	72*	0
O=C(N/N=C\c1ccc([N+](=O)[O-])o1)c1ccccc1-n1cccc1	3	49*	12	0
COc1c2occc2cc2ccc(=O)oc12	-1	-2	1	2.0*!
COc1ccc(/C=C2\C=C(c3ccccc3)N(c3ccccc3Br)C2=O)cc1	-1	24	10	0
CC(=O)Oc1ccc(-c2nc3ccc(C)cc3s2)cc1	-6	98*	1	0
Cc1ccc2nc(-c3cccc(N)c3)oc2c1	-10	46*	20	1
SMILES	GPR151 activ	TEAD-YAP block	MITF primary	FBW7 activator
OCCN1CCN(c2ncnc3sccc23)CC1	-2	-8	9	0
Cc1cc(-c2ccc(S(=O)(=O)N3CCc4ccccc43)cc2)on1	-1	58*	15	0
CC1(C)CC(=O)C2=C(C1)Nc1ccccc1NC2c1ccc2c(c1)OCO2 (centres undefined)	-2	-21	-3	0
CC(=O)N(C1=C(N(C)C)C(=O)c2ccccc2C1=O)c1ccc(Cl)cc1	-3	73*	6	0
C=CCn1c(-c2ccc(Cl)cc2)cnc1SCC(=O)Nc1sccc1C(N)=O	0	34*	1	0
Clc1ccc(-c2cn3nc4c(nc3n2)CCCC4)cc1	-2	-20	-2	0
COC(=O)Nc1c([N+](=O)[O-])cc([N+](=O)[O-])cc1S(=O)(=O)Cc1ccccc1	0	-6	-6	0
Cc1ccc(-c2c(Nc3cccc(F)c3)c(=O)c2=O)cc1	0	50*	9	0
CCOC(=O)N1CCN(C(c2ccccn2)c2ccc3cccnc3c2O)CC1 (centres undefined)	-2	7	91*	0
COc1cccc(C2=NC(C(C)C)NC(c3cc(Br)ccc3O)C2)c1 (centres undefined)	0	35*	-11	0
Cc1cccc(N2CC(O)=C(c3ccccc3)C2=N)c1	0	-3	-7	0
CC(C)[C@@H](CO)Nc1ccc2ncc(-c3cccc(Cl)c3)n2n1	0	5	-2	2.0*
CC(C)Cn1c(N2CCOCC2)n[nH]c1=S	0	8	-8	0
O=c1c(O)cccc2cc(O)c(O)c(O)c12	3	-6	90*	0
O=C1C=CC(=NS(=O)(=O)c2cccc(C(=O)O)c2)C=C1	-1	-2	64*	0
COc1ccc(OC)c(C(=O)c2oc3ccc(Cl)cc3c2NC(C)=O)c1	1	8	-6	0
O=C(NCc1ccccc1)Nc1ccc(-c2cn[nH]c2)cc1	1	-12	8	0
CCOC(=O)C1CCN(C(=O)COC(=O)c2cc(O)c(O)c(O)c2)CC1	0	3	90*	0
Oc1ccccc1CNc1ccc(F)cc1	1	-6	-1	0
CCOc1cc(/C=C(/C#N)C(=O)Nc2ccc(O)cc2)ccc1O	1	50*	-12	0
Cc1cccc(NC(=O)CC2(CC(=O)O)CCCC2)c1	-1	-8	0	0
COc1cc(NS(=O)(=O)c2ccc(OC)c(C)c2C)c(OC)cc1Cl	-1	54*	5	0
CC(=O)Nc1cccc(-c2cnc(N3CCN(C(=O)c4ccco4)CC3)c3nccn23)c1	-5	92*	16	3.2*
Cc1nn(C(C)C(=O)NCc2cccc(Br)c2)c(=O)c2cc3occc3n12 (centres undefined)	2	1	4	0
O=C(NNC(=O)C1CC1)c1ccc(CSc2nc3ccccc3[nH]2)cc1	3	-3	2	0
SMILES	GPR151 activ	TEAD-YAP block	MITF primary	FBW7 activator
CCOC(=O)c1c(NC(=O)/C(C#N)=C/c2cccnc2)sc(C)c1C	0	6	14	2.0*
Cc1ccc(Nc2nnc(SCC(=O)N3CCOCC3)s2)cc1	-2	-6	4	0
COc1ccc(CCNC(=O)c2ccc3c(c2)CC(c2nc4ccc(-c5ccnc(N)n5)cc4[nH]2)CO3)cc1 (centres undefined)	0	41*	-9	5.8*
CN(C)c1ccc(Nc2nc(NCC3CCCO3)c3ccccc3n2)cc1 (centres undefined)	0	19	60*	-1
COc1cc(OC)c(NC(=O)NCCNc2nc(C)cc(N3CCCCC3)n2)cc1Cl	-1	10	2	0
Cc1ccc2nc(-c3ccc(NC(=O)CSc4nnc(N)s4)cc3)sc2c1	-2	59*	-7	0
CC(=O)Nc1ccc(-c2cnc3cccc(-c4cccnc4)c3c2)cc1	1	0	16	0
